# About 410 targets per protein were measured; listed, in parts, are those with the strongest signals and a random draw of the rest.
# Experiments:
# Assay in all cases: glycan array binding signal (z-score within array); higher = stronger binding
# Conditions in all cases: glycan notation: IUPAC condensed, linker removed
# [1] = biological target: Fuc(a1-2)Gal(b1-3)[Fuc(a1-4)]GlcNAc(b1-2)Man(a1-3)[Fuc(a1-2)Gal(b1-3)[Fuc(a1-4)]GlcNAc(b1-2)Man(a1-6)]Man(b1-4)GlcNAc(b1-4)[Fuc(a1-6)]GlcNAc(b1-4)[Fuc(a1-6)]GlcNAc
# Method in brief: (§1)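 The binding signal is a Z-score computed within each array. Data were drawn from 3228 arrays in the Consortium for Functional Glycomics database, restricted to those with a known protein sequence. Scores were averaged over arrays of the same protein sequence at different concentrations or buffers, and over linkers, and negative values can be taken as non-binding.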
# [2] = biological target: Fuc(a1-2)Gal(b1-3)[Fuc(a1-4)]GlcNAc(b1-3)[Gal(b1-4)GlcNAc(b1-6)]Gal(b1-4)Glc
# Method in brief: as §1
# [3] = biological target: Fuc(a1-2)Gal(b1-4)Fuc(a1-3)]GlcNAc(b1-2)Man(a1-3)[Fuc(a1-2)Gal(b1-4)[Fuc(a1-3)]GlcNAc(b1-2)Man(a1-6)]Man(b1-4)GlcNAc(b1-4)GlcNAc
# Method in brief: as §1
# [4] = biological target: Fuc(a1-2)Gal(b1-4)[Fuc(a1-3)]GlcNAc(b1-3)Gal(b1-4)[Fuc(a1-3)]GlcNAc
# Method in brief: as §1
# [5] = biological target: Fuc(a1-2)[Gal(a1-3)]Gal(b1-3)GlcNAc(b1-2)Man(a1-3)[Fuc(a1-2)[Gal(a1-3)]Gal(b1-3)GlcNAc(b1-2)Man(a1-6)]Man(b1-4)GlcNAc(b1-4)[Fuc(a1-6)]GlcNAc
# Method in brief: as §1
# [6] = biological target: Fuc(a1-2)[Gal(a1-3)]Gal(b1-4)GlcNAc(b1-3)[Fuc(a1-2)[Gal(a1-3)]Gal(b1-4)GlcNAc(b1-6)]GalNAc
# Method in brief: as §1
# [7] = biological target: Fuc(a1-2)[GalNAc(a1-3)]Gal(b1-3)GalNAc(b1-3)Gal(a1-4)Gal(b1-4)Glc
# Method in brief: as §1
# [8] = biological target: Fuc(a1-2)[GalNAc(b1-3)]Gal
# Method in brief: as §1
# [9] = biological target: Fuc(a1-3)[Gal(b1-4)]GlcNAc(b1-3)Gal(b1-4)[Fuc(a1-3)]GlcNAc
# Method in brief: as §1
# Fuc(b1-3)GlcNAc = biological target: Fuc(b1-3)GlcNAc
# Method in brief: as §1
# [10] = biological target: Gal(a1-3)Gal(b1-3)[Fuc(a1-4)]GlcNAc(b1-2)Man(a1-3)[Gal(a1-3)Gal(b1-3)[Fuc(a1-4)]GlcNAc(b1-2)Man(a1-6)]Man(b1-4)GlcNAc(b1-4)GlcNAc
# Method in brief: as §1
# [11] = biological target: Gal(a1-3)[Gal(a1-4)]Gal(b1-4)GlcNAc
# Method in brief: as §1
# [12] = biological target: Gal(b1-3)GlcNAc(b1-3)Gal(b1-4)GlcNAc(b1-2)Man(a1-3)[Gal(b1-3)GlcNAc(b1-3)Gal(b1-4)GlcNAc(b1-2)Man(a1-6)]Man(b1-4)GlcNAc(b1-4)GlcNAc
# Method in brief: as §1
# [13] = biological target: Gal(b1-3)[Fuc(a1-4)]GlcNAc(b1-2)Man(a1-3)[Gal(b1-3)[Fuc(a1-4)]GlcNAc(b1-2)Man(a1-6)]Man(b1-4)GlcNAc(b1-4)[Fuc(a1-6)]GlcNAc
# Method in brief: as §1
# [14] = biological target: Gal(b1-3)[GlcNAc(b1-6)]GalNAc
# Method in brief: as §1
# [15] = biological target: Gal(b1-4)GalNAc(a1-3)[Fuc(a1-2)]Gal(b1-4)GlcNAc
# Method in brief: as §1
# [16] = biological target: Gal(b1-4)GlcNAc(b1-2)Man(a1-3)[Gal(b1-4)GlcNAc(b1-2)Man(a1-6)]Man(b1-4)GlcNAc(b1-4)[Fuc(a1-6)]GlcNAc
# Method in brief: as §1
# [17] = biological target: Gal(b1-4)GlcNAc(b1-2)[Gal(b1-4)GlcNAc(b1-6)]Man(a1-6)[Gal(b1-4)GlcNAc(b1-2)Man(a1-3)]Man(b1-4)GlcNAc(b1-4)[Fuc(a1-6)]GlcNAc
# Method in brief: as §1
# [18] = biological target: Gal(b1-4)GlcNAc(b1-3)Gal(b1-4)GlcNAc
# Method in brief: as §1
# [19] = biological target: Gal(b1-4)GlcNAc(b1-3)Gal(b1-4)GlcNAc(b1-2)Man(a1-3)[Gal(b1-4)GlcNAc(b1-3)Gal(b1-4)GlcNAc(b1-2)Man(a1-6)]Man(b1-4)GlcNAc(b1-4)GlcNAc
# Method in brief: as §1
# [20] = biological target: Gal(b1-4)GlcNAc(b1-3)Gal(b1-4)GlcNAc(b1-3)Gal(b1-4)GlcNAc(b1-3)Gal(b1-4)GlcNAc(b1-3)Gal(b1-4)GlcNAc(b1-3)Gal(b1-4)GlcNAc(b1-2)Man(a1-3)[Gal(b1-4)GlcNAc(b1-3)Gal(b1-4)GlcNAc(b1-3)Gal(b1-4)GlcNAc(b1-3)Gal(b1-4)GlcNAc(b1-3)Gal(b1-4)GlcNAc(b1-3)Gal(b1-4)GlcNAc(b1-2)Man(a1-6)]Man(b1-4)GlcNAc(b1-4)GlcNAc
# Method in brief: as §1
# [21] = biological target: Gal(b1-4)GlcNAc(b1-3)Gal(b1-4)GlcNAc(b1-3)[Gal(b1-4)GlcNAc(b1-3)Gal(b1-4)GlcNAc(b1-6)]GalNAc
# Method in brief: as §1
# [22] = biological target: Gal(b1-4)GlcNAc(b1-3)GalNAc
# Method in brief: as §1
# Gal3S6S(b1-4)GlcNAc6S = biological target: Gal3S6S(b1-4)GlcNAc6S
# Method in brief: as §1
# GalNAc(a1-3)GalNAc = biological target: GalNAc(a1-3)GalNAc
# Method in brief: as §1
# GalNAc3S(b1-4)GlcNAc3S = biological target: GalNAc3S(b1-4)GlcNAc3S
# Method in brief: as §1
# GalNAc4S6S(b1-4)GlcNAc = biological target: GalNAc4S6S(b1-4)GlcNAc
# Method in brief: as §1
# Glc(a1-6)Glc(a1-6)Glc = biological target: Glc(a1-6)Glc(a1-6)Glc
# Method in brief: as §1
# GlcA(b1-6)Gal = biological target: GlcA(b1-6)Gal
# Method in brief: as §1
# [23] = biological target: GlcA3S(b1-3)Gal(b1-4)GlcNAc(b1-3)Gal(b1-4)Glc
# Method in brief: as §1
# [24] = biological target: GlcNAc(a1-4)Gal(b1-4)GlcNAc(b1-3)Gal(b1-4)GlcNAc
# Method in brief: as §1
# [25] = biological target: GlcNAc(b1-3)Gal(b1-4)GlcNAc
# Method in brief: as §1
# [26] = biological target: GlcNAc(b1-3)Gal(b1-4)GlcNAc(b1-2)Man(a1-3)[GlcNAc(b1-3)Gal(b1-4)GlcNAc(b1-2)Man(a1-6)]Man(b1-4)GlcNAc(b1-4)[Fuc(a1-6)]GlcNAc
# Method in brief: as §1
# [27] = biological target: GlcNAc(b1-3)Gal(b1-4)GlcNAc(b1-3)Gal(b1-4)GlcNAc(b1-2)Man(a1-3)[GlcNAc(b1-3)Gal(b1-4)GlcNAc(b1-3)Gal(b1-4)GlcNAc(b1-2)Man(a1-6)]Man(b1-4)GlcNAc(b1-4)GlcNAc
# Method in brief: as §1
# [28] = biological target: GlcNAc(b1-3)Gal(b1-4)GlcNAc(b1-3)Gal(b1-4)GlcNAc(b1-3)Gal(b1-4)GlcNAc(b1-2)Man(a1-3)[GlcNAc(b1-3)Gal(b1-4)GlcNAc(b1-3)Gal(b1-4)GlcNAc(b1-3)Gal(b1-4)GlcNAc(b1-2)Man(a1-6)]Man(b1-4)GlcNAc(b1-4)[Fuc(a1-6)]GlcNAc
# Method in brief: as §1
# Kdn(a2-3)Gal(b1-4)GlcNAc = biological target: Kdn(a2-3)Gal(b1-4)GlcNAc
# Method in brief: as §1
# Neu5Ac(a2-3)Gal = biological target: Neu5Ac(a2-3)Gal
# Method in brief: as §1
# [29] = biological target: Neu5Ac(a2-3)Gal(b1-3)GalNAc(b1-3)Gal(a1-4)Gal(b1-4)Glc
# Method in brief: as §1
# [30] = biological target: Neu5Ac(a2-3)Gal(b1-3)GlcNAc(b1-3)Gal(b1-4)GlcNAc
# Method in brief: as §1
# [31] = biological target: Neu5Ac(a2-3)Gal(b1-3)GlcNAc(b1-6)GalNAc
# Method in brief: as §1
# [32] = biological target: Neu5Ac(a2-3)Gal(b1-4)GlcNAc(b1-3)Gal(b1-4)GlcNAc(b1-3)GalNAc
# Method in brief: as §1
# [33] = biological target: Neu5Ac(a2-3)Gal(b1-4)[Fuc(a1-3)]GlcNAc
# Method in brief: as §1
# [34] = biological target: Neu5Ac(a2-3)Gal(b1-4)[Fuc(a1-3)]GlcNAc(b1-3)Gal(b1-4)[Fuc(a1-3)]GlcNAc(b1-3)Gal(b1-4)[Fuc(a1-3)]GlcNAc
# Method in brief: as §1
# [35] = biological target: Neu5Ac(a2-3)Gal(b1-4)[Fuc(a1-3)]GlcNAc(b1-3)GalNAc
# Method in brief: as §1
# [36] = biological target: Neu5Ac(a2-3)[Neu5Ac(a2-6)]GalNAc
# Method in brief: as §1
# [37] = biological target: Neu5Ac(a2-6)Gal(b1-4)GlcNAc(b1-2)Man
# Method in brief: as §1
# [38] = biological target: Neu5Ac(a2-6)Gal(b1-4)GlcNAc(b1-2)Man(a1-3)[Gal(b1-4)GlcNAc(b1-2)Man(a1-6)]Man(b1-4)GlcNAc(b1-4)GlcNAc
# Method in brief: as §1
# [39] = biological target: Neu5Ac(a2-8)Neu5Ac(a2-3)Gal(b1-3)GalNAc(b1-4)[Neu5Ac(a2-3)]Gal(b1-4)Glc
# Method in brief: as §1
# [40] = biological target: Neu5Ac(a2-8)Neu5Ac(a2-3)[Gal(b1-3)GalNAc(b1-4)]Gal(b1-4)Glc
# Method in brief: as §1
# [41] = biological target: Neu5Ac(a2-8)Neu5Ac(a2-8)Neu5Ac(a2-8)Neu5Ac(a2-3)[GalNAc(b1-4)]Gal(b1-4)Glc
# Method in brief: as §1
binder,measurement,setting,value
"XTP3-B-MRH1 (Homo sapiens), Q96DZ1 (protein) LLEPLFKQSSCSYRIESYWTYEVCHGKHIRQYHEEKETGQKINIHEYYLGNMLAKNLLFEKEREAEEKEKSNEIPTKNIEGQMTPYYPVGMGNGTPCSLKQNRPRSSTVMYICHPESKHEILSVAEVTTCEYEVVILTPLLCSHPKYRFRA",glycan array binding signal (z-score),[1],0.479
same,glycan array binding signal (z-score),[2],0.735
same,glycan array binding signal (z-score),[3],3.43
same,glycan array binding signal (z-score),[4],0.249
same,glycan array binding signal (z-score),[5],-0.029
same,glycan array binding signal (z-score),[6],0.358
same,glycan array binding signal (z-score),[7],-0.49
same,glycan array binding signal (z-score),[8],-1.01
same,glycan array binding signal (z-score),[9],4.25
same,glycan array binding signal (z-score),Fuc(b1-3)GlcNAc,0.382
same,glycan array binding signal (z-score),[10],-0.237
same,glycan array binding signal (z-score),[11],-0.853
same,glycan array binding signal (z-score),[12],0.941
same,glycan array binding signal (z-score),[13],-0.731
same,glycan array binding signal (z-score),[14],-0.389
same,glycan array binding signal (z-score),[15],-0.41
same,glycan array binding signal (z-score),[16],-0.184
same,glycan array binding signal (z-score),[17],1.61
same,glycan array binding signal (z-score),[18],2.97
same,glycan array binding signal (z-score),[19],3.79
same,glycan array binding signal (z-score),[20],0.082
same,glycan array binding signal (z-score),[21],1.07
same,glycan array binding signal (z-score),[22],-0.205
same,glycan array binding signal (z-score),Gal3S6S(b1-4)GlcNAc6S,-0.392
same,glycan array binding signal (z-score),GalNAc(a1-3)GalNAc,3.12
same,glycan array binding signal (z-score),GalNAc3S(b1-4)GlcNAc3S,3.07
same,glycan array binding signal (z-score),GalNAc4S6S(b1-4)GlcNAc,-0.682
same,glycan array binding signal (z-score),Glc(a1-6)Glc(a1-6)Glc,-0.837
same,glycan array binding signal (z-score),GlcA(b1-6)Gal,0.841
same,glycan array binding signal (z-score),[23],-0.47
same,glycan array binding signal (z-score),[24],-0.549
same,glycan array binding signal (z-score),[25],-0.824
same,glycan array binding signal (z-score),[26],-0.235
same,glycan array binding signal (z-score),[27],2.48
same,glycan array binding signal (z-score),[28],4.18
same,glycan array binding signal (z-score),Kdn(a2-3)Gal(b1-4)GlcNAc,-0.086
same,glycan array binding signal (z-score),Neu5Ac(a2-3)Gal,-0.797
same,glycan array binding signal (z-score),[29],-0.636
same,glycan array binding signal (z-score),[30],0.189
same,glycan array binding signal (z-score),[31],-0.811
same,glycan array binding signal (z-score),[32],3.41
same,glycan array binding signal (z-score),[33],-0.083
same,glycan array binding signal (z-score),[34],-0.381
same,glycan array binding signal (z-score),[35],2.68
same,glycan array binding signal (z-score),[36],0.205
same,glycan array binding signal (z-score),[37],1.44
same,glycan array binding signal (z-score),[38],-0.887
same,glycan array binding signal (z-score),[39],-1.01
same,glycan array binding signal (z-score),[40],2.49
same,glycan array binding signal (z-score),[41],1.37
